Bioassay records (PubChem BioAssay)
Sampled rows, rich in hits. Any-hit rate of the full collection: about 2.9%.
ADAM17 inh = inhibitors of human ADAM17. P78536. 0.83% of 370,000 active. inhibition, % at 6.95 µM. recombinant ADAM17, EDANS/DABCYL FRET peptide cleavage;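 active = inhibition above the mean of compounds lying between control limits plus 3 SD, set per campaign, cut at about 8.5% in these data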
PLCb3 inh = inhibitors of human phospholipase C beta3; Q01970; Purified PLC-beta3, fluorogenic substrate, fluorescence; inhibition, % at 12.2 µM; 0.18% of 370,000 active; AID 720704
ADAM10 inh = ADAM10 inhibition, QFRET primary screen; AID 720582; recombinant ADAM10, EDANS/DABCYL FRET peptide cleavage, 3 h; 0.62% of 370,000 active; inhibition, % at 7 µM;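 active = inhibition above a per-campaign cutoff equal to the mean of compounds falling between control-based bounds plus 3 SD, cut at about 20% in these data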
PLC-gamma1 inh = blocks human PLC-gamma1 enzyme activity | P19174 | purified PLC-gamma1, fluorogenic substrate, fluorescence | inhibition, % at 12.2 µM | 0.84% of 370,000 active; in the data active = inhibition above about 9.5%
proKLK7 act = proKLK7 (human) activation, primary screen; P49862; purified proKLK7, EDANS-DABCYL substrate fluorescence; 100% is mature enzyme control, 0% vehicle; activation, % at 7 µM; 0.9% of 370,000 active; AID 652039;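 active = activation above the mean of all tested compounds plus 3 SD, computed per campaign excluding outliers beyond control limits, cut at about 13% in these data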
Target sequence (P49862 whole entry, looked up): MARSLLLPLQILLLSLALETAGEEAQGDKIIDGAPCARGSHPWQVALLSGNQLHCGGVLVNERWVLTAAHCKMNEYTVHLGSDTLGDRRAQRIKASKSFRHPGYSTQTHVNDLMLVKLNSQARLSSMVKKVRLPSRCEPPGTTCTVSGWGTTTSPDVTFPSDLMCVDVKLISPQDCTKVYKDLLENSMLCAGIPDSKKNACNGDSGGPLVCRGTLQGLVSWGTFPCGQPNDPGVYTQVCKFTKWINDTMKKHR
ADAM10 ctr = ADAM10 inhibition, counter-screen for ADAM17 exosite hits; shares compounds with ADAM17 inh; recombinant ADAM10, EDANS/DABCYL FRET peptide cleavage, 3 h; inhibition, % at 6.95 µM; 47% of 2,900 active;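 active = mean inhibition over the triplicate runs exceeds the activity threshold set in the earlier primary screen, cut at about 20% in these data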
ADAM17 confirm = human ADAM17 inhibition, confirmation; shares compounds with ADAM17 inh; recombinant ADAM17, EDANS/DABCYL QFRET peptide cleavage; inhibition, % at 6.95 µM; 65% of 2,900 active; AID 743257;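 active = mean inhibition across replicates above the hit cutoff set in the primary screen, cut at about 8.5% in these data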
PLCg1 ctr = counter-screen for PLC-beta3 inhibitors: inhibitors of human PLC-gamma1. purified PLC-gamma1, fluorogenic substrate, fluorescence. 3.1% of 3,300 active. shares compounds with PLC-gamma1 inh. inhibition, % at 12.3 µM; in the data active = inhibition above about 9.5%
PLCb3 confirm = human PLC-beta3 inhibition, confirmation; AID 743261; shares compounds with PLC-gamma1 inh; 1% of 3,300 active; inhibition, % at 12.3 µM; purified PLC-beta3, fluorogenic substrate fluorescence
Numbers stand for hits; n = inactive; x = no result given. Cut-off read from the data, not from the text of the source, unless noted: active = inhibition above about 11%; inactive = the rest.

SMILES	ADAM17 inh	PLCb3 inh	ADAM10 inh	PLC-gamma1 inh	proKLK7 act	ADAM10 ctr	ADAM17 confirm	PLCg1 ctr	PLCb3 confirm
NS(=O)(=O)c1cccc(NC(=O)COC(=O)CC2Sc3ccccc3NC2=O)c1 (stereo not drawn)	n	n	n	n	n	x	x	x	x
CC1Oc2ccccc2N(CC(=O)Nc2ccc3c(c2)OCCO3)C1=O (stereo not drawn)	10.0	n	n	11.3	n	n	n	n	n
CC[C@]12c3[nH]c4ccc(OC)cc4c3CCN1C(=O)C(CC(=O)NCCCOC)C[C@@H]2C(=O)N1CCN(C(=O)c2ccco2)CC1 (stereo partly drawn)	n	n	n	n	n	x	x	x	x
COc1cccc(C(=O)N/N=C/c2ccc(OC3CSC3)cc2)c1	9.2	n	n	10.0	n	n	n	n	n
COc1ccc(NC(=O)CC2C(=O)N(C)C(=S)N2Cc2ccncc2)cc1 (stereo not drawn)	9.1	n	n	10.2	n	n	n	n	n
CC(C)(C)OC(=O)CNC(=O)c1[nH]cnc1C(=O)Nc1ccc(CNC(=O)OC(C)(C)C)cc1	11.8	12.6	n	n	n	29.7	16.1	n	n
O=C(NCCCN1CCCC1=O)c1cc(-c2ccc(F)cc2)nc2ccccc12	n	n	n	n	n	x	x	x	x
COc1cc(/C=N/NC(=O)c2ccncc2)ccc1OC(=O)c1cccc(F)c1	n	n	n	n	n	x	x	x	x
O=C(Nc1ccccc1)c1cc(C2CCCCN2S(=O)(=O)c2ccccc2)on1 (stereo not drawn)	11.6	n	n	10.1	n	n	n	n	n
CCOC(=O)N1CCC(NC(=O)CCN2C(=O)C3C4C=CC(C4)C3C2=O)CC1 (stereo not drawn)	n	n	n	10	n	x	x	n	n
CC1(C(=O)NCc2cccc(C(F)(F)F)c2)CCN1Cc1ccc(-c2ccccc2)o1 (stereo not drawn)	12.8	n	n	9.6	n	n	10.4	n	n
O=C(CN1C(=O)NC2(CCCCCCC2)C1=O)NCc1ccc(Cl)cc1	11.3	n	n	12.0	n	n	n	n	n
Cc1ccc(CNC[C@@]23CO[C@H](c4ccc(Cl)cc4)N2[C@@H](c2ccc(Cl)cc2)SC3)o1	n	n	n	n	n	x	x	x	x
O=C(Nc1ccc(N2CCN(C(=O)c3cccs3)CC2)c(Cl)c1)c1ccco1	9.0	n	n	14.3	n	n	n	n	n
CC(C)(C)c1ccc(/C=N/NC(=O)C[n+]2ccccc2)cc1	n	n	n	9.9	n	x	x	n	n
CC(C)COc1ccc(CSCCNC(=S)Nc2ccccc2)cc1	9.1	n	n	n	n	28.7	13.3	x	x
OC(CNc1nc(C(F)(F)F)nc2ccccc12)c1ccccc1 (stereo not drawn)	n	n	n	n	n	x	x	x	x
Cc1ccc(-c2cc(C(=O)Nc3ccc(S(=O)(=O)N4CC(C)OC(C)C4)cc3)[nH]n2)c(O)c1 (stereo not drawn)	n	n	n	n	n	x	x	x	x
O=C(CCn1c2c(c3ccccc31)CCCC2)NNC(=O)c1ccc([N+](=O)[O-])cc1	11	n	n	n	n	n	9.9	x	x
COc1ccc(-c2nnc(SCC(=O)Nc3ccc(S(=O)(=O)Nc4nccs4)cc3)n2-c2ccc(OC)cc2)cc1	n	n	n	n	n	x	x	x	x
Cc1cc(N2CCN(C(=O)Oc3ccc(-c4ccccc4)cn3)CC2)c2ccccc2n1	10.3	n	n	11.6	n	n	14.8	n	n
CCNC(=S)N1CCc2cc(OC)c(OC)cc2C1COc1ccc(OC)cc1 (stereo not drawn)	n	n	n	n	n	x	x	x	x
OC(COc1ccc(OCc2ccccc2)cc1)CN1CCOCC1 (stereo not drawn)	10.5	n	n	9.7	n	n	n	n	n
OC(c1cccc(Cl)c1)c1nc(-c2ccc(F)c(Cl)c2)cs1 (stereo not drawn)	n	n	n	n	n	x	x	x	x
Cc1ccc(S(=O)(=O)c2cc3c(=O)n4ccccc4nc3n(C3CCCCC3)c2=N)cc1	n	n	n	n	n	x	x	x	x
SMILES	ADAM17 inh	PLCb3 inh	ADAM10 inh	PLC-gamma1 inh	proKLK7 act	ADAM10 ctr	ADAM17 confirm	PLCg1 ctr	PLCb3 confirm
O=C(N[C@H]1C/C=C\C[C@@H](CC(=O)N(CCO)Cc2ccccc2)C(=O)N[C@H](Cc2c[nH]c3ccccc23)COC1=O)OCC1c2ccccc2-c2ccccc21	10	n	n	n	n	21	13	x	x
Cc1ccc(S(=O)(=O)CCC(=O)OCC(=O)Nc2cccc(S(=O)(=O)N3CCCCC3)c2)cc1	n	n	n	n	n	x	x	x	x
Cc1cccc(C2(c3cccc(C)c3)OC(=O)c3ccccc32)c1	9.6	n	n	14.2	n	n	14.8	n	n
CCCCN1C(=O)C(CC(=O)NCc2cccs2)CC(C(=O)N(CC)CC)=C1C (stereo not drawn)	n	n	n	n	n	x	x	x	x
CCC[C@H]1[C@@H](NC(=O)c2ccc(OC)cc2)CC[C@@]23CCCN2C(=O)CCC[C@@H]13	n	n	n	n	x	x	x	x	x
CCC[C@@H](CN1CCC[C@H]1CN1C(N)=NC[C@@H]1Cc1ccccc1)N1C[C@@H](Cc2ccccc2)N(CCc2ccc(Cl)c(Cl)c2)C1=N	n	n	n	n	n	x	x	x	x
COC(=O)[C@]12C[C@H](CC(=O)N3CCSCC3)C(=O)N(Cc3ccco3)C1=C[C@H](C1CCCC1)O[C@@H]2C	n	n	n	n	n	x	x	x	x
Cc1ccc(S(=O)(=O)N(C)C)cc1NC(=O)[C@H](Cc1ccccc1)N1C(=O)c2ccccc2C1=O	n	n	n	n	n	x	x	x	x
Cc1cccc(NCC(=O)NNC(=S)Nc2ccccc2)c1	12	n	n	n	n	n	n	x	x
COc1ccccc1NS(=O)(=O)c1cc(NC(=O)CNC(=O)c2ccccc2)ccc1C	9.1	n	n	10.9	n	n	n	n	n
O=C(CSc1nnnn1C1CCCC1)N1CCN(C(=O)c2ccco2)CC1	n	n	n	n	n	x	x	x	x
CN(Cc1ccccc1)S(=O)(=O)c1ccccc1Br	n	n	n	n	n	x	x	x	x
CC(=O)c1ccc(OCCCC(=O)NNC(=O)c2ccccn2)cc1	n	n	n	n	n	x	x	x	x
O=C(NC(=S)N1CCc2ccccc21)c1ccccc1Br	n	n	n	11	n	x	x	n	n
COC(=O)C1=C(C)N(Cc2ccccc2C(F)(F)F)C(=NCc2ccccc2)NC1c1cccc(C(F)(F)F)c1 (stereo not drawn)	n	n	n	n	n	x	x	x	x
Cc1cc(C)c2cccc(N)c2n1	n	n	n	n	n	x	x	x	x
CC1OC2(C)OC(=N)C1(C#N)C(C#N)(C#N)C2c1ccccc1 (stereo not drawn)	n	n	n	n	n	x	x	x	x
C=CCNC(=O)NCC1CCN(Cc2ccc(OC)cc2)CC1	n	n	n	n	n	x	x	x	x
CN(N)c1nc(C(F)(F)F)nc2ccccc12	n	n	n	n	n	x	x	x	x
C=CC[C@@H](CC(=O)N[C@H](CO)Cc1ccccc1)C(=O)N[C@H](COC(=O)[C@@H](CC=C)Cc1ccc(F)cc1)Cc1c[nH]c2ccccc12	11.3	n	24.4	n	n	44.4	22.0	x	x
Cc1ccc(S(=O)(=O)N2[C@@H](Cc3ccccc3)CO[C@H]2CC(=O)c2ccc(F)cc2)cc1	n	n	n	n	n	x	x	x	x
COc1ccccc1CN1CCC(n2nccc2NC(=O)c2ccccc2Cl)CC1	n	n	n	11	n	x	x	n	n
